The list is not random: actives were taken first. Their share in the collection is about 13%.
Pf growth 96h: Primary qHTS for delayed death inhibitors of the malarial parasite plastid, 96 hour incubation | P. falciparum luciferase reporter growth, 96 h | Potency, µM (highest dose often 28.7 µM), for inactives: top-dose activity change, negative = inhibition, most hits filed as inhibitors | 320,000 compounds, 6.9% hits; note: potency is the fitted concentration of half-maximal effect
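Plates of compound plus infected erythrocytes (2% hematocrit, 0.05% parasitemia final) incubate 96 hours, 37 C, 5% CO2. Detection reagent added; reduced luminescence from the parasites' luciferase reporter flags inhibition.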
HCV inh: qHTS Assay for Inhibitors of Hepatitis C Virus (HCV); 340,000 compounds, 3.4% hits; Huh7.5.1 HCVcc-Cre infection, luciferase reporter, 44 h; Potency, µM (doses to about 41.8 µM), for the others: top-dose activity change, negative = inhibition, most hits filed as inhibitors; note: potency is the fitted concentration of half-maximal effect
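HCVcc-Cre virus at an moi near 0.5 was added right after compound to cells cultured 4 h from seeding (1,000 cells/well). Luciferase activity was determined 44 h later, 15 min after substrate addition at RT.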
Pf growth 48h: Primary qHTS for delayed death inhibitors of the malarial parasite plastid, 48 hour incubation; P. falciparum luciferase growth in erythrocytes, 48 h; Potency, µM (doses to about 28.7 µM), inactives show top-dose activity change, negative = inhibition, hits mostly inhibitors; 310,000 compounds, 5.9% hits; AID 504832, 2011; note: potency is the fitted concentration of half-maximal effect
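First compound was added to culture medium, then infected red cells at 0.1% parasitemia and 2% hematocrit (final). After incubation at 37 C under 5% CO2, luciferase detection reagent was dispensed and light output recorded.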
HCMV inh: qHTS Assay for inhibitors of the human cytomegalovirus (HCMV). HFF cells, HCMV-luciferase reporter, 72 h; hits give low values. activity change, negative = inhibition, % at 57.5 µM. 410,000 compounds, 4.5% hits. AID 1259415, 2018; in the data active = activity change below about -60%; inconclusive = no clear call, values can overlap the other calls; inactive = above about -39%
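Luciferase read-out from HCMV-luciferase-infected HFFs (MOI 1 PFU/cell) 72 h post infection at 37C; compounds added after 16 h cell attachment; activity normalized between buffer-only basal and Salinomycin (10uM) inhibitor controls.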
An asterisk follows results filed as active; ? = inconclusive; . = not tested or not shown; [ ] = another dose, or the depositor's remark. Unless noted, calls come from the whole dose curve; as a rule, active = well fitted inhibition curve with a large enough effect; inconclusive = small, poorly fitted or top-dose-only effect, or another doubt; inactive = no such curve, though single readings can be large or run the other way. % is set by controls: 0 for no effect and ±100 for the full control effect.

SMILES | Pf growth 96h | HCV inh | Pf growth 48h | HCMV inh
O=C(Nc1cc(Cl)ccc1-n1cncn1)c1ccco1 | . | -15% | . | 33
COc1cccc(CCNC(=O)CC2C(=O)NCCN2Cc2ccc(Cl)c(F)c2)c1 (configuration not stated) | 30%[5.75 µM] | -22% | 2% | -25
Cc1ccc(NC(=O)CCN2C(=O)c3ccccc3Sc3ncccc32)c(Cl)c1 | . | . | . | -20
CNC(=O)/C(C#N)=C/c1cn(CC(=O)NCc2ccco2)c2ccccc12 | 12% | -18% | -1% | -5
COc1cc([N+](=O)[O-])c2ncsc2c1 | 19% | 2% | 14% | 8
COc1cccc(C(C(=O)NC2CCCC2)N2CCN(c3ncccc3C#N)CC2)c1OC (configuration not stated) | . | . | . | -2
C[C@@]12C(=O)N(CCc3c[nH]c4ccccc34)CC(=O)N1[C@H]1c3ccccc3OC[C@@H]1[C@@H]2c1ccccc1 | 6.6µM* | ? | 12µM* | 3
COc1ccc([C@H]2CC(=O)C=C(c3ccnc4ccc(Cl)cc34)C2)cc1 | ? | ? | ? | -78*
CN1CCC(OC(=O)COc2ccccc2)CC1 | 12µM* | 13% | 9% | -2
CN(Cc1cc([N+](=O)[O-])c2cccnc2c1O)C1CCCCC1 | 62% | 7% | -20% | .
CCCC(=O)N(Cc1cc2ccccc2[nH]c1=O)c1ccccc1OC | . | -3% | . | -19
CCOC(=O)c1c(C)oc2nc(C)nc(NCC3CCN(Cc4ccc(C)cc4)CC3)c12 | . | . | . | -3
COc1ccc(CNC(=O)CN2C(=O)COc3ccccc32)c(OC)c1 | . | . | . | 13
Oc1ccc(C=NNC(=S)Nc2ccccc2)nc1 | . | . | . | -97*
CCOc1ccc2c(c1)OC(c1ccccc1)(C(F)(F)F)NC2=O (configuration not stated) | 0.23µM* | 3% | 1.7µM* | 27
O=C(N[C@H]1CC[C@@]23CCCN2C(=O)CCC[C@H]3[C@H]1Cc1ccccc1)c1cccc(Cl)c1 | . | . | . | -65*
COc1cccc(CNC(=O)CSc2c3c(nc4ccc(Cl)cc24)CCCC3)c1OC | . | . | . | 36
O=C(CN1CCN(CCN2C(=O)c3cccc4cccc(c34)C2=O)CC1)c1ccc(F)cc1 | 1µM* | 14µM* | 15µM* | -26
CCc1ccccc1NC(=O)c1ccc(CN2C(=O)CCn3nc(C)cc32)cc1 | . | . | . | -2
O=c1[nH]c2cc([N+](=O)[O-])ccc2c2ccccc12 | . | -16% | . | -12
CCOc1ccc(/C=C/c2c([N+](=O)[O-])c(=O)n(C)c(=O)n2C)cc1 | 1% | 10% | ? | -75*
Cc1cc(C)cc(N(CCC#N)C(=O)CSc2ncnc3sccc23)c1 | ? | ? | 12µM* | ?
O=C(NCCc1ccccc1)c1oc2ccccc2c1COc1ccccc1 | 13µM* | ? | ? | 25
CC(C)(C)S(=O)N1C[C@H]2CC(=O)C=C2[C@@H]1CCO (some centres not stated) | . | . | . | -6
O=C(Nc1ccc(C(=O)OCc2cc(=O)n3ccsc3n2)cc1)c1cccc(F)c1 | . | . | . | -1
SMILES | Pf growth 96h | HCV inh | Pf growth 48h | HCMV inh
COc1cc(NC(=O)CN(c2ccc(C)cc2)S(=O)(=O)c2cccc3nonc23)cc(OC)c1 | . | . | . | -11
O=S(=O)(Nc1ccncc1)c1cc(Cl)c(Cl)cc1Cl | 7.4µM* | 0% | 32% | -6
CCn1nnc2cc(C(=O)Nc3cccc(Cl)c3)ccc21 | . | . | . | 41
COn1c(-c2ccccc2)nc2c1CCc1c-2no[n+]1[O-] | -7% | 3% | . | -80*
NC(=S)NN=Cc1nccc2c(C(F)(F)C(F)(F)C(F)(F)F)cccc12 | . | . | . | -99*
COc1ccc(C)cc1N(C(=O)c1cccc(F)c1)c1nc2ccccc2s1 | ? | ? | ? | 19
O=C(NCC(c1ccco1)S(=O)(=O)c1ccc(Cl)cc1)c1ccccc1F (configuration not stated) | . | . | . | 19
CN(C)c1ccc(C(=O)c2ccc(N(C)C)c3ccccc23)cc1 | -22% | 11µM* | ? | -80*
CCOC(=O)c1sc2nc(C)nc(NCc3ccc(Cl)cc3)c2c1C | ? | ? | 9.3µM* | -68*
Cc1ccccc1OCC(=O)Nc1ccc(NC(=O)c2ccco2)cc1 | ? | ? | 3% | -80*
COc1cn(CC(=O)Nc2c(C)cc(C)cc2C)c(CN2CCCCC2)cc1=O | . | . | . | -18
O=C(CSc1n[nH]c(-c2ccccc2)n1)Nc1ncc(Br)cc1Br | 2.9µM* | -26% | 7% | -28
Cc1ccc(NC(=O)c2c(NC(=O)C(F)(F)F)sc3c2CCCCC3)cc1 | . | . | . | -100*
COc1ccc(OC2C(=O)N(Cc3ccc(F)cc3)C2c2ccc(OC)c(OC)c2)cc1 (configuration not stated) | ? | -12% | ? | -25
N#C/C(=C\Nc1ccccc1SC(F)(F)F)c1nc(-c2ccccc2)cs1 | ? | 11% | ? | -6
O=S(=O)(c1cc(C(F)(F)F)ccc1Cl)N1CCCCCC1 | ? | 6% | 0% | -29
CCOC(=O)c1c(NC(=O)C2CCCCC2)sc2c1CCN(C(C)C)C2 | 13µM* | 7.9µM* | -11% | 8
CC(=O)Nc1sc(C)c(C)c1C(=O)OCC(=O)NC(C)c1ccccc1 (configuration not stated) | ? | ? | ? | -2
CCOC(=O)c1cccc(NC(=O)CC2C(=O)N(c3ccc(F)cc3)C(=O)N2C(C)C)c1 (configuration not stated) | . | . | . | -6
COC(=O)c1cc(=O)nc(NN=C2c3ccccc3-c3ccccc32)s1 | . | . | . | -66*
CN1CCN(C(=O)C(=O)Nc2c3c(nn2-c2cccc(Cl)c2)CSC3)CC1 | . | . | . | 8
CCc1c(C)nc(SCc2nc(-c3ccccc3C)no2)[nH]c1=O | . | . | . | -9

High-throughput results from PubChem BioAssay.
